Assay results from the supplement of paper PMC6555819.

Key:
Assay in all cases: PBM binding z-score (relative to random genomic background probes); higher = stronger binding; sequences stand for … in GC…GCGATTGACAGCGTAGAATGAAGG
[1] = tested on: FXR:RXRa (NR concentration 270 nM, RXRa partner concentration 90 nM)
How it was run: (§1)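 Scanned fluorescence from custom Agilent 4×180K protein-binding microarrays was regression-normalized. Binding z-scores use random background probes as reference. Ligand-free nuclear receptor dimers were incubated on the arrays for 1 h and detected with antibodies against each partner (one per run).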

[2] = tested on: LXRa:RXRa (NR concentration 270 nM, RXRa partner concentration 90 nM)
How it was run: as §1

[3] = tested on: LXRa homodimer (NR concentration 270 nM)
How it was run: as §1

[4] = tested on: LXRb:RXRa (NR concentration 270 nM, RXRa partner concentration 90 nM)
How it was run: as §1

[5] = tested on: LXRb homodimer (NR concentration 270 nM)
How it was run: as §1

[6] = tested on: PPARa:RXRa (NR concentration 270 nM, RXRa partner concentration 90 nM)
How it was run: as §1

[7] = tested on: PPARg:RXRa (NR concentration 180 nM, RXRa partner concentration 90 nM)
How it was run: as §1

[8] = tested on: PPARg:RXRa 270nM:90nM, anti-RXR (NR concentration 270 nM, RXRa partner concentration 90 nM)
How it was run: as §1

[9] = tested on: PPARg:RXRa 30nM:10nM, anti-RXR (NR concentration 30 nM, RXRa partner concentration 10 nM)
How it was run: as §1

[10] = tested on: PPARg:RXRa 90nM:30nM, anti-RXR (NR concentration 90 nM, RXRa partner concentration 30 nM)
How it was run: as §1

[11] = tested on: PPARg:RXRa DBDmut IVT, anti-RXR (DBD mutation: RXRa K156A/R161A, NR concentration 270 nM, RXRa partner concentration 90 nM)
How it was run: as §1

[12] = tested on: PPARg:RXRa IVT, anti-PPARg (NR concentration 270 nM, RXRa partner concentration 90 nM)
How it was run: as §1

[13] = tested on: PPARg DBDmut:RXRa IVT, anti-PPARg (DBD mutation: PPARg1 K132A/R137A, NR concentration 270 nM, RXRa partner concentration 90 nM)
How it was run: as §1

[14] = tested on: PPARg DBDmut IVT, anti-PPARg (DBD mutation: PPARg1 K132A/R137A, NR concentration 270 nM)
How it was run: as §1

[15] = tested on: PPARg homodimer (NR concentration 180 nM)
How it was run: as §1

[16] = tested on: PXR:RXRa (NR concentration 270 nM, RXRa partner concentration 90 nM)
How it was run: as §1

[17] = tested on: PXR homodimer (NR concentration 270 nM)
How it was run: as §1

[18] = tested on: RARa:RXR (NR concentration 270 nM, RXRa partner concentration 90 nM)
How it was run: as §1

[19] = tested on: RARa homodimer (NR concentration 270 nM)
How it was run: as §1

[20] = tested on: RARb:RXRa (NR concentration 270 nM, RXRa partner concentration 90 nM)
How it was run: as §1

| Sequence | PBM binding z-score [1] | PBM binding z-score [2] | PBM binding z-score [3] | PBM binding z-score [4] | PBM binding z-score [5] | PBM binding z-score [6] | PBM binding z-score [7] | PBM binding z-score [8] | PBM binding z-score [9] | PBM binding z-score [10] | PBM binding z-score [11] | PBM binding z-score [12] | PBM binding z-score [13] | PBM binding z-score [14] | PBM binding z-score [15] | PBM binding z-score [16] | PBM binding z-score [17] | PBM binding z-score [18] | PBM binding z-score [19] | PBM binding z-score [20] |
| --- | --- | --- | --- | --- | --- | --- | --- | --- | --- | --- | --- | --- | --- | --- | --- | --- | --- | --- | --- | --- |
| AGAACGAAGGCAATGAGTTGATAGCACGGGTGGC | -0.744 | -0.976 | -0.545 | -0.999 | -1.01 | -0.613 | 0.809 | -0.61 | -0.619 | -0.608 | -0.602 | -0.376 | 0.0932 | -0.515 | -1.7 | -0.512 | -0.132 | -0.69 | -0.881 | -0.477 |
| TTACCCAGGTGAAAGGTCGTTGATGCACGCCTTG | 2.92 | 3.07 | 0.858 | 2.75 | -0.247 | 5.24 | 9.35 | 8.61 | 7.49 | 10.2 | 3.16 | 5.28 | 1.04 | 0.584 | 2.1 | 3.69 | 0.742 | 4.9 | -0.211 | 2.46 |
| CCTACTGGGCCATTAGGTCATTGATATCAACGTT | 1.06 | 0.977 | 0.832 | 1.24 | -0.52 | 2.76 | 3.46 | 3.68 | 1.32 | 3.03 | 5.31 | 5.88 | 0.577 | 0.445 | 1.02 | 1.13 | 0.202 | 1.72 | 0.45 | 2.09 |
| GCTATTAATTGAAAGGGCAACCGAATGATTCTCG | 0.000102 | 0.439 | 1.02 | 0.408 | -0.192 | 1.08 | 0.608 | 0.921 | -0.0129 | 0.592 | 0.162 | 0.122 | -0.051 | -0.0832 | 1.66 | 0.52 | 1.04 | 0.517 | 2.31 | 2.02 |
| CGAACTAGGTGAAGGACAGTGAATCTCCGCACGC | -0.222 | -0.234 | -0.52 | -0.714 | -1.01 | 2.1 | 3.52 | 3.2 | 0.549 | 2.14 | 7.22 | 6.69 | 0.351 | 1.02 | -0.373 | -0.343 | -0.341 | -0.0643 | -0.232 | 0.792 |
| ACTTACGGGTCAACGAGGTTATGGCACGCGTATA | 7.06 | 5.06 | 0.89 | 4.51 | 0.72 | 5.54 | 5.52 | 5.67 | 2.05 | 3.95 | 3.48 | 4.51 | 1.34 | 0.297 | 3.2 | 5.1 | 2.74 | 5.52 | 0.8 | 4.32 |
| TCTATTAGTTGATTAGTGCAACCGAAACAGCGGA | 0.567 | 0.676 | 0.422 | 0.608 | 0.403 | 0.779 | -0.179 | 2.12 | 3.55 | 2.78 | 1.81 | 0.352 | 1.1 | 1.5 | 0.86 | 0.603 | 0.441 | 0.464 | 1.06 | 0.332 |
| AGTCAAAGTTCAGGAGGAGGTAACGTAAAGCACG | 4.22 | 3.87 | 1.6 | 2.24 | 0.773 | 3.67 | 5.03 | 5.22 | 2.38 | 3.98 | -0.11 | 2.24 | 0.683 | 1.05 | 2.81 | 3.09 | 1.96 | 3.17 | 1.91 | 4.57 |
| GCACGGAGGACAAGGTCAGAGCTTTGTCCGTAGA | 1.87 | 1.26 | -0.362 | 1.23 | -0.916 | 2.15 | 0.53 | 1.2 | -0.394 | 0.459 | -0.0936 | 0.429 | -1.21 | -1.21 | 0.85 | 1.72 | -0.197 | 2.03 | -0.486 | 3.27 |
| GCTCGGAGTACAAGGTCAGAGCTTTGTCCGTAGA | 1.17 | 1.6 | 0.0814 | 1 | -0.761 | 2.17 | 0.501 | 1.48 | -0.171 | 0.497 | 0.542 | 0.648 | -1.36 | -1.01 | 1.73 | 1.67 | -0.101 | 2.14 | -0.729 | 3.07 |
| GCTTACGGGTCGAAGGTTATAGCATGAATAGAAT | 2.01 | 2 | -0.187 | 2.51 | -0.371 | 4.36 | 6.66 | 6.7 | 4.94 | 6.88 | 0.529 | 2.66 | 0.973 | 0.687 | 1.39 | 2.65 | -0.142 | 3.79 | -0.0107 | 1.49 |
| TCTCGCAGGCCAGAGGGTCACTCAAGAGGTACGG | 1.04 | 1.1 | -0.517 | 1.02 | -1.09 | 2.32 | 0.92 | 1.95 | 2.05 | 1.91 | 0.998 | 0.394 | -0.712 | -0.719 | 0.381 | 1.62 | -0.348 | 2.25 | -0.311 | 2.45 |
| TTACCAAGGTGAAGGTCGTTGAACCCTCTGTAGA | 3.72 | 3.95 | 1.78 | 2.99 | -0.723 | 3.27 | 3.46 | 4.28 | 2.15 | 3.9 | 1.76 | 3.38 | 0.136 | 0.367 | 0.968 | 3.18 | 0.277 | 3.4 | -0.283 | 2.4 |
| ATCGAAAGGTCGAGGTGAGGATAGAGAAAGGGAA | 4.33 | 3.16 | 0.082 | 2.64 | 0.457 | 4.44 | 3.06 | 3.83 | 1.33 | 2.81 | 0.551 | 2.41 | 1.29 | 0.836 | 1.63 | 2.46 | 0.644 | 3.16 | 0.718 | 4.06 |
